# Values without a mark were called inactive. The rule behind the calls is not given here.
# Target: Pantothenate synthetase (Mycobacterium tuberculosis (strain ATCC 25618 / H37Rv)) (UniProt P9WIL5)
# Test: Coupled enzyme confirmation of inhibitors against recombinant Mtb PanC (AID 375);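 note: 0% = full reaction with vehicle and 100% = no enzyme background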
# Settings: coupled enzyme assay; at 10 µM, active compounds read high
# Pantothenate synthetase (Mycobacterium tuberculosis (strain ATCC 25618 / H37Rv)), sequence (P9WIL5 whole entry, looked up): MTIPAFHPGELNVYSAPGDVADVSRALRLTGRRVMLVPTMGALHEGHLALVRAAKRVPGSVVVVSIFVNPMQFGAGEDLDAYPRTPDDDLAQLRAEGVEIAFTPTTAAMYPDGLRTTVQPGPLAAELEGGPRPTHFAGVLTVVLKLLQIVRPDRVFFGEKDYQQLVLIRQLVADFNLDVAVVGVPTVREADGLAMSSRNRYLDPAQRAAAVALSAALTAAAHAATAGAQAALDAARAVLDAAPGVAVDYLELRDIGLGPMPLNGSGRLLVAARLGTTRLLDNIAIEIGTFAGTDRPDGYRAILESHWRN
row,Structure (SMILES),inhibition [%]
1,COC(=O)c1sc(N2C(=O)C(O)=C(C(=O)c3ccc(C)o3)C2c2ccc(F)cc2)nc1C (stereo not given),8
2,O=C1c2ccccc2C(=O)N1c1cccc(-c2nc3ccccc3o2)c1,7
3,CC1(C)CC(=O)C(C=Nc2ccncc2)=C(O)C1,0
4,CCCC(C)C1C(C#N)=C(N)Oc2cc(C)oc(=O)c21 (stereo not given),1
5,O=C(Nc1ccc(Cl)c(Cl)c1)Nc1cc(C(=O)N2CCOCC2)ccc1N1CCCCC1,4
6,COc1ccc(/C=N/O)cc1COc1ccc(NC(C)=O)cc1,1
7,CCOC(=O)C1/C(=N\O)CC(C)(O)C(C(=O)OCC)C1c1ccc(N(C)C)cc1 (stereo not given),0
8,CCOc1ccc(N2CC(C(=O)Nc3cccc(C)c3C)CC2=O)cc1 (stereo not given),0
9,COc1ccc(C(C)NC(=O)c2ccoc2C)cc1OC (stereo not given),5
10,Nn1c(SCC(=O)Nc2ccc3c(c2)OCCO3)nnc1C(F)(F)F,4
11,Cc1c(NC(=O)Cn2nc(C(=O)O)c3ccccc3c2=O)c(=O)n(-c2ccccc2)n1C,0
12,COc1nc(-c2ccc(Cl)cc2)ccc1-c1noc(-c2ccncc2)n1,4
13,CCC(C)NC(=O)C1(C)CCC(=O)N1CCc1ccc(OC)c(OC)c1 (stereo not given),0
14,O=C(NC1CCCc2ccccc21)C1CCN(S(=O)(=O)c2cnc[nH]2)CC1 (stereo not given),2
15,COc1ccc(N2CCN(C(=O)CSc3ncnc4c3cnn4-c3ccccc3C)CC2)cc1,0
16,COc1ccc(-c2ccc(CCC(=O)O)n2NC(=O)c2cccs2)cc1,0
17,COc1ccc(CCNC(=O)CSc2nncn2N)cc1OC,5
18,COc1ccc(N2CCN(C(=O)COc3ccc4ccccc4c3)CC2)cc1,2
19,Cc1cc(C)nc(NC2=NCC(=O)N2c2ccccc2Br)n1,0
20,O=C(NCc1ccccc1)N[C@@H](Cc1ccccc1)C(=O)O,1

row,Structure (SMILES),inhibition [%]
1,Cc1noc(C)c1COc1cccc(C(=O)Oc2ccc3c(c2)OCO3)c1,0
2,CCOC(=O)CSc1nnc(CNC(=O)c2cccs2)n1-c1cc(OC)ccc1OC,1
3,O=C(CCS(=O)(=O)c1cccc2nonc12)Nc1cccc2c1CCCC2,1
4,Cc1cc(C)cc(NC(=O)CSc2nnc(Cc3cccn3C)n2-c2ccc(F)cc2)c1,6
5,O=c1[nH]c(NCc2ccco2)nnc1Cc1ccccc1Cl,0
6,CCCCc1c(O)nc(SCCN(C)C)n(-c2ccccc2)c1=O,0
7,CCC(=O)Nc1ccc(F)c(Cl)c1,6
8,COC(=O)c1[nH]c(C)c(/C(O)=C2\C(=O)C(=O)N(CCCN3CCOCC3)C2c2ccccn2)c1C (stereo not given),8
9,CC1CC(C)CN(CCCNC(=O)c2ccc3c(c2)NC(=O)C(N2CCCCC2)S3)C1 (stereo not given),0
10,CC(C)(C)n1nnnc1C(c1cccc(C#N)c1)N1CCC(Cc2ccccc2)CC1 (stereo not given),2
11,O=C(NC1(C(F)(F)F)NC(=O)N(Cc2ccco2)C1=O)c1cccnc1 (stereo not given),11
12,CCOc1ccc2nc(NC(=O)CSc3nnnn3C3CCCCC3)sc2c1,1
13,CC(C)Cn1c(=O)c(C2=NS(=O)(=O)c3ccccc3N2)c(O)c2ccccc21,2
14,CC1CCCN(S(=O)(=O)c2coc(C(N)=O)c2)C1 (stereo not given),0
15,Cc1cccc(CCNC(=O)C2CCCN(S(=O)(=O)c3cnc[nH]3)C2)c1 (stereo not given),5
16,COc1cc(CN2CCN(C(=O)CC(C)C)CC2)cc(OC)c1O,0
17,CC1(C)COCN1S(=O)(=O)c1ccc(C(=O)Nc2nnc(-c3ccc(Cl)s3)o2)cc1,4
18,COc1ccc(OC)c(C2=Nn3c(nnc3C3CCCCC3)SC2)c1,0
19,C=CCn1c(Br)nc2c1c(=O)[nH]c(=O)n2C,0
20,Cc1cc(C(F)F)n2nc(C(=O)Nc3ccc(S(=O)(=O)N4CCCCCC4)cc3)nc2n1,1

# Reference: PubChem BioAssay
